Assay results from publication PMC5540273 (PLoS ONE, 2017).
Where two headings read alike, the source gives them in different places.

What was measured:
Conditions in all cases: n = 1
[1] = tested on: ANKK1
[2] = tested on: T1, ARK5
T1 construct: gene NUAK1

[3] = tested on: T2, ASK1
T2 construct: gene MAP3K5

[4] = tested on: T3, ASK2
T3 construct: gene MAP3K6

[5] = tested on: AURKA
[6] = tested on: AURKB
[7] = tested on: AURKC
[8] = tested on: AXL
[9] = tested on: T4, BIKE
T4 construct: gene BMP2K

[10] = tested on: BLK
[11] = concentration: 1 μM, replicates: in singlicate
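Also: KINOMEscan kinase panel screen.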

SMILES | %Inh [1, 11] [%] | %Inh [2, 11] [%] | %Inh [3, 11] [%] | %Inh [4, 11] [%] | %Inh [5, 11] [%] | %Inh [6, 11] [%] | %Inh [7, 11] [%] | %Inh [8, 11] [%] | %Inh [9, 11] [%] | %Inh [10, 11] [%] | %Inh ([1]; 1 µM) [%] | %Inh ([2]; 1 µM) [%] | %Inh ([3]; 1 µM) [%] | %Inh ([4]; 1 µM) [%] | %Inh ([5]; 1 µM) [%] | %Inh ([6]; 1 µM) [%] | %Inh ([7]; 1 µM) [%] | %Inh ([8]; 1 µM) [%] | %Inh ([9]; 1 µM) [%] | %Inh ([10]; 1 µM) [%]
COC(=O)c1c(-c2ccccc2)c2cc(C(=O)O)ccc2c(=O)n1Cc1ccccc1 | 0 | 5 | 0 | 0 | 0 | 11 | 0 | 0 | 0 | 0 |  |  |  |  |  |  |  |  |  | 
COc1cc(Nc2nccc(N3CCC(NC(=O)Nc4cc(C)ccc4C)C3)n2)cc(OC)c1OC (stereo not drawn) [GSK1379762] | 13 | 50 | 1 | 7 | 92.7 | 94.4 | 81 | 0 | 60 | 10 |  |  |  |  |  |  |  |  |  | 
C[C@@H]1CCCCN1c1cc(-c2ccc3c(N)n[nH]c3c2)nc(N)n1 [GSK2258759] | 17 | 0 | 0 | 0 | 82 | 0 | 14 | 0 | 26 | 0 |  |  |  |  |  |  |  |  |  | 
CC1=C(C(=O)Nc2cc3cn[nH]c3cc2F)C(c2ccc(C(F)(F)F)cc2)CC(=O)N1 (stereo not drawn) [GSK429286] | 0 | 7 | 0 | 24 | 23 | 1 | 46 | 0 | 19 | 42 |  |  |  |  |  |  |  |  |  | 
O=C(Nc1ccc2c(c1)OCO2)NC1CCN(c2ccnc(Nc3ccc(F)cc3)n2)C1 (stereo not drawn) [GSK1379724] | 0 | 8 | 3 | 0 | 0 | 99.4 | 52 | 5 | 27 | 19 |  |  |  |  |  |  |  |  |  | 
Cc1cccc(-c2nc(Nc3ccc4[nH]ncc4c3)c3ccccc3n2)n1 [GW857175] | 0 | 1 | 0 | 13 | 0 | 3 | 22 | 26 | 33 | 3 |  |  |  |  |  |  |  |  |  | 
COc1cccc(NC(=O)NC2CCN(c3ccnc(Nc4ccc(F)cc4)n3)C2)c1 (stereo not drawn) [GSK1379721] | 4 | 9 | 8 | 4 | 21 | 0 | 8 | 0 | 0 | 0 |  |  |  |  |  |  |  |  |  | 
Cl.c1ccc(-c2n[nH]cc2-c2ccnc(-c3ccc(CN4CCOCC4)cc3)c2)nc1 [GW776245] | 0 | 0 | 1 | 0 | 0 | 6 | 8 | 0 | 20 | 9 |  |  |  |  |  |  |  |  |  | 
Cc1cccc(-c2cc(Nc3ccncc3)c3ccccc3n2)n1 [GSK223675] | 6 | 8 | 11 | 9 | 9 | 0 | 1 | 0 | 9 | 11 |  |  |  |  |  |  |  |  |  | 
Cl.Oc1ccc(-c2nc(-c3ccccc3)[nH]c2-c2ccncc2)cc1 [SB-428218] | 10 | 62 | 24 | 0 | 0 | 32 | 0 | 0 | 0 | 58 |  |  |  |  |  |  |  |  |  | 
Cn1ccc2ncnc(Oc3ccc(Nc4nc5ccccc5[nH]4)cc3)c21 | 0 | 14 | 0 | 0 | 0 | 95.2 | 3 | 0 | 0 | 0 |  |  |  |  |  |  |  |  |  | 
Fc1cc(Cl)ccc1Nc1ccnc2cc(I)ccc12 [GW551191] | 5 | 3 | 0 | 0 | 0 | 28 | 41 | 0 | 16 | 38 |  |  |  |  |  |  |  |  |  | 
Cc1ccc(C(=O)Nc2ccc(Nc3ccnc4cc(-c5ccccn5)ccc34)cc2O)cc1.Cl [GW440146] | 33 | 0 | 0 | 0 | 29 | 80 | 90.1 | 0 | 39 | 98.4 |  |  |  |  |  |  |  |  |  | 
Cc1ccccc1-n1cnc2c(N)ncnc21 [SKF-97510] | 0 | 0 | 7 | 0 | 0 | 0 | 0 | 0 | 0 | 9 |  |  |  |  |  |  |  |  |  | 
Cc1ccc(NC(=O)Nc2cccc(C(F)(F)F)c2)cc1 [GSK955403] |  |  |  |  |  |  |  |  |  |  | 0 | 0 | 20 | 0 | 0 | 0 | 19 | 0 | 4 | 0
